# Measured values from the supplement of paper PMC8728848.
# About 410 targets per protein were measured; listed, in parts, are those with the strongest signals and a random draw of the rest.
# B1: OrysaEULS2 (Oryza sativa) (protein)
# chain: MVYCRANPNYAMTARNGAVVLAPANPKDEYQHWIKDMRWSTSIKDEEGYPAFALVNKATGQAIKHSLGQSHPVRLVPYNPEVMDESVLWTESRDVGNGFRCIRMVNNIYLNFDAFHGDKYHGGVRDGTDIVLWKWCEGDNQRWKIQPYYILEQKLISEEDLNSAVDHHHHHH
# Legend:
# Experiment in all cases: glycan array binding signal (z-score within array); higher = stronger binding
# Settings in all cases: glycan notation: IUPAC condensed, linker removed
# [1] = biological target: Fuc(a1-2)Gal(b1-3)GalNAc(b1-3)Gal(a1-4)Gal(b1-4)Glc
# Summary of the method: (§1)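 The binding signal is a Z-score computed within each array and averaged over linkers. Arrays of the same protein sequence at different concentrations or buffers were also averaged together. Data originate from 3228 arrays in the Consortium for Functional Glycomics database, kept only where the protein sequence was available.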
# [2] = biological target: Fuc(a1-2)Gal(b1-3)[Fuc(a1-4)]GlcNAc(b1-2)Man(a1-3)[Fuc(a1-2)Gal(b1-3)[Fuc(a1-4)]GlcNAc(b1-2)Man(a1-6)]Man(b1-4)GlcNAc(b1-4)[Fuc(a1-6)]GlcNAc(b1-4)[Fuc(a1-6)]GlcNAc
# Summary of the method: as §1
# [3] = biological target: Fuc(a1-2)Gal(b1-4)GlcNAc(b1-3)[Fuc(a1-3)[Gal(b1-4)]GlcNAc(b1-6)]Gal(b1-4)Glc
# Summary of the method: as §1
# [4] = biological target: Fuc(a1-2)Gal(b1-4)GlcNAc(b1-6)GalNAc
# Summary of the method: as §1
# [5] = biological target: Fuc(a1-2)Gal(b1-4)[Fuc(a1-3)]GlcNAc
# Summary of the method: as §1
# [6] = biological target: Fuc(a1-2)Gal(b1-4)[Fuc(a1-3)]GlcNAc(b1-3)Gal(b1-4)[Fuc(a1-3)]GlcNAc(b1-3)Gal(b1-4)[Fuc(a1-3)]GlcNAc
# Summary of the method: as §1
# [7] = biological target: Fuc(a1-2)[Gal(a1-3)]Gal(b1-3)GalNAc(b1-3)Gal(a1-4)Gal(b1-4)Glc
# Summary of the method: as §1
# [8] = biological target: Fuc(a1-2)[Gal(a1-3)]Gal(b1-3)GlcNAc(b1-2)Man(a1-3)[Fuc(a1-2)[Gal(a1-3)]Gal(b1-3)GlcNAc(b1-2)Man(a1-6)]Man(b1-4)GlcNAc(b1-4)GlcNAc
# Summary of the method: as §1
# [9] = biological target: Fuc(a1-2)[GalNAc(a1-3)]Gal(b1-4)Glc
# Summary of the method: as §1
# [10] = biological target: Fuc(a1-2)[GalNAc(a1-3)]Gal(b1-4)GlcNAc
# Summary of the method: as §1
# [11] = biological target: Fuc(a1-3)[Gal(b1-4)]GlcNAc(b1-3)Gal(b1-4)[Fuc(a1-3)]GlcNAc
# Summary of the method: as §1
# [12] = biological target: Fuc(a1-3)[Gal(b1-4)]GlcNAc(b1-4)Gal(b1-4)[Fuc(a1-3)]GlcNAc(b1-4)Gal(b1-4)[Fuc(a1-3)]GlcNAc
# Summary of the method: as §1
# [13] = biological target: Fuc(a1-3)[Gal(b1-4)]GlcNAc(b1-6)[Gal(b1-3)GlcNAc(b1-3)]Gal(b1-4)Glc
# Summary of the method: as §1
# [14] = biological target: Fuc(a1-3)[Gal(b1-4)]GlcNAc(b1-6)[Neu5Ac(a2-3)Gal(b1-3)]GalNAc
# Summary of the method: as §1
# [15] = biological target: Gal(a1-3)Gal(b1-3)GlcNAc(b1-2)Man
# Summary of the method: as §1
# [16] = biological target: Gal(a1-3)Gal(b1-3)GlcNAc(b1-3)GalNAc
# Summary of the method: as §1
# [17] = biological target: Gal(a1-3)Gal(b1-4)[Fuc(a1-3)]GlcNAc
# Summary of the method: as §1
# [18] = biological target: Gal(a1-4)Gal(b1-3)GlcNAc(b1-2)Man(a1-3)[Gal(a1-4)Gal(b1-3)GlcNAc(b1-2)Man(a1-6)]Man(b1-4)GlcNAc(b1-4)GlcNAc
# Summary of the method: as §1
# [19] = biological target: Gal(b1-2)Gal
# Summary of the method: as §1
# [20] = biological target: Gal(b1-3)GlcNAc(b1-3)GalNAc
# Summary of the method: as §1
# [21] = biological target: Gal(b1-3)GlcNAc(b1-6)GalNAc
# Summary of the method: as §1
# [22] = biological target: Gal(b1-3)[Fuc(a1-4)]GlcNAc
# Summary of the method: as §1
# [23] = biological target: Gal(b1-3)[Neu5Ac(a2-6)]GlcNAc(b1-6)Gal(b1-4)Glc
# Summary of the method: as §1
# [24] = biological target: Gal(b1-4)GalNAc(a1-3)[Fuc(a1-2)]Gal(b1-4)GlcNAc
# Summary of the method: as §1
# [25] = biological target: Gal(b1-4)GlcNAc(b1-2)Man(a1-3)[GlcNAc(b1-2)Man(a1-6)]Man(b1-4)GlcNAc(b1-4)GlcNAc
# Summary of the method: as §1
# [26] = biological target: Gal(b1-4)GlcNAc(b1-2)Man(a1-6)[Man(a1-3)]Man(b1-4)GlcNAc(b1-4)GlcNAc
# Summary of the method: as §1
# [27] = biological target: Gal(b1-4)GlcNAc(b1-2)[Gal(b1-4)GlcNAc(b1-6)]Man(a1-6)[Gal(b1-4)GlcNAc(b1-2)Man(a1-3)]Man(b1-4)GlcNAc(b1-4)GlcNAc
# Summary of the method: as §1
# [28] = biological target: Gal(b1-4)GlcNAc(b1-3)Gal(b1-4)GlcNAc(b1-2)Man(a1-3)[Gal(b1-4)GlcNAc(b1-3)Gal(b1-4)GlcNAc(b1-2)Man(a1-6)]Man(b1-4)GlcNAc(b1-4)[Fuc(a1-6)]GlcNAc
# Summary of the method: as §1
# [29] = biological target: Gal(b1-4)GlcNAc(b1-3)Gal(b1-4)GlcNAc(b1-6)[Gal(b1-3)]GalNAc
# Summary of the method: as §1
# [30] = biological target: GalNAc(b1-3)GlcNAc
# Summary of the method: as §1
# [31] = biological target: GalNAc3S(b1-4)GlcNAc3S
# Summary of the method: as §1
# [32] = biological target: GlcNAc(b1-2)Gal(b1-3)GalNAc
# Summary of the method: as §1
# [33] = biological target: GlcNAc(b1-2)Man(a1-3)[GlcNAc(b1-2)Man(a1-6)]Man(b1-4)GlcNAc(b1-4)GlcNAc
# Summary of the method: as §1
# [34] = biological target: GlcNAc(b1-2)[GlcNAc(b1-4)]Man(a1-3)[GlcNAc(b1-2)Man(a1-6)]Man(b1-4)GlcNAc(b1-4)GlcNAc
# Summary of the method: as §1
# [35] = biological target: GlcNAc(b1-3)Gal(b1-4)GlcNAc
# Summary of the method: as §1
# [36] = biological target: GlcNAc(b1-3)Gal(b1-4)GlcNAc(b1-3)Gal(b1-4)GlcNAc(b1-2)Man(a1-3)[GlcNAc(b1-3)Gal(b1-4)GlcNAc(b1-3)Gal(b1-4)GlcNAc(b1-2)Man(a1-6)]Man(b1-4)GlcNAc(b1-4)GlcNAc
# Summary of the method: as §1
# [37] = biological target: GlcNAc(b1-3)Gal(b1-4)GlcNAc(b1-6)[GlcNAc(b1-3)Gal(b1-3)]GalNAc
# Summary of the method: as §1
# [38] = biological target: Kdn(a2-3)Gal(b1-3)GalNAc
# Summary of the method: as §1
# [39] = biological target: Kdn(a2-3)Gal(b1-3)GlcNAc
# Summary of the method: as §1
# [40] = biological target: Man(a1-2)Man(a1-3)[Man(a1-6)]Man(a1-6)[Man(a1-2)Man(a1-3)]Man(b1-4)GlcNAc(b1-4)GlcNAc
# Summary of the method: as §1
# [41] = biological target: Man(a1-2)Man(a1-6)[Man(a1-3)]Man(a1-6)[Man(a1-2)Man(a1-2)Man(a1-3)]Man(b1-4)GlcNAc(b1-4)GlcNAc
# Summary of the method: as §1
# [42] = biological target: Man(a1-3)[Man(a1-6)]Man(a1-6)[Man(a1-2)Man(a1-3)]Man(b1-4)GlcNAc(b1-4)GlcNAc
# Summary of the method: as §1
# [43] = biological target: Man(a1-3)[Man(a1-6)]Man(a1-6)[Man(a1-3)]Man(b1-4)GlcNAc(b1-4)GlcNAc
# Summary of the method: as §1
# [44] = biological target: Man(a1-3)[Man(a1-6)]Man(b1-4)GlcNAc(b1-4)GlcNAc
# Summary of the method: as §1
# [45] = biological target: Man(a1-3)[Man(a1-6)]Man(b1-4)GlcNAc(b1-4)[Fuc(a1-6)]GlcNAc
# Summary of the method: as §1
# [46] = biological target: Neu5Ac(a2-3)Gal(b1-3)GlcNAc(b1-2)Man
# Summary of the method: as §1
# [47] = biological target: Neu5Ac(a2-3)Gal(b1-3)GlcNAc(b1-3)GalNAc
# Summary of the method: as §1
# [48] = biological target: Neu5Ac(a2-3)Gal(b1-3)GlcNAc(b1-4)Gal(b1-4)Glc
# Summary of the method: as §1
# [49] = biological target: Neu5Ac(a2-3)Gal(b1-4)GlcNAc(b1-3)Gal
# Summary of the method: as §1
# [50] = biological target: Neu5Ac(a2-3)Gal(b1-4)[Fuc(a1-3)]GlcNAc(b1-3)Gal
# Summary of the method: as §1
# [51] = biological target: Neu5Ac(a2-3)Gal(b1-4)[Fuc(a1-3)]GlcNAc(b1-3)GalNAc
# Summary of the method: as §1
# [52] = biological target: Neu5Ac(a2-3)[GalNAc(b1-4)]Gal(b1-4)GlcNAc
# Summary of the method: as §1
# [53] = biological target: Neu5Ac(a2-6)Gal(b1-4)Glc
# Summary of the method: as §1
# [54] = biological target: Neu5Ac(a2-6)Gal(b1-4)GlcNAc(b1-2)Man(a1-6)[Man(a1-3)]Man(b1-4)GlcNAc(b1-4)GlcNAc
# Summary of the method: as §1
# [55] = biological target: Neu5Ac(a2-8)Neu5Ac(a2-3)Gal(b1-3)GalNAc(b1-4)[Neu5Ac(a2-3)]Gal(b1-4)Glc
# Summary of the method: as §1
binder,measurement,setting,value
B1,glycan array binding signal (z-score),[1],-0.184
same,glycan array binding signal (z-score),[2],-0.187
same,glycan array binding signal (z-score),[3],-0.276
same,glycan array binding signal (z-score),[4],-0.163
same,glycan array binding signal (z-score),[5],-0.191
same,glycan array binding signal (z-score),[6],-0.194
same,glycan array binding signal (z-score),[7],-0.248
same,glycan array binding signal (z-score),[8],-0.081
same,glycan array binding signal (z-score),[9],-0.205
same,glycan array binding signal (z-score),[10],-0.2
same,glycan array binding signal (z-score),[11],-0.27
same,glycan array binding signal (z-score),[12],-0.163
same,glycan array binding signal (z-score),[13],-0.183
same,glycan array binding signal (z-score),[14],-0.16
same,glycan array binding signal (z-score),[15],-0.28
same,glycan array binding signal (z-score),[16],-0.176
same,glycan array binding signal (z-score),[17],-0.216
same,glycan array binding signal (z-score),[18],2.38
same,glycan array binding signal (z-score),[19],-0.142
same,glycan array binding signal (z-score),[20],-0.179
same,glycan array binding signal (z-score),[21],-0.218
same,glycan array binding signal (z-score),[22],-0.191
same,glycan array binding signal (z-score),[23],-0.179
same,glycan array binding signal (z-score),[24],-0.199
same,glycan array binding signal (z-score),[25],1.37
same,glycan array binding signal (z-score),[26],5.65
same,glycan array binding signal (z-score),[27],1.53
same,glycan array binding signal (z-score),[28],0.18
same,glycan array binding signal (z-score),[29],-0.172
same,glycan array binding signal (z-score),[30],-0.242
same,glycan array binding signal (z-score),[31],-0.189
same,glycan array binding signal (z-score),[32],-0.206
same,glycan array binding signal (z-score),[33],3.13
same,glycan array binding signal (z-score),[34],-0.179
same,glycan array binding signal (z-score),[35],-0.186
same,glycan array binding signal (z-score),[36],0.555
same,glycan array binding signal (z-score),[37],-0.224
same,glycan array binding signal (z-score),[38],-0.167
same,glycan array binding signal (z-score),[39],-0.204
same,glycan array binding signal (z-score),[40],1.35
same,glycan array binding signal (z-score),[41],1.51
same,glycan array binding signal (z-score),[42],4.8
same,glycan array binding signal (z-score),[43],4.45
same,glycan array binding signal (z-score),[44],12.5
same,glycan array binding signal (z-score),[45],1.44
same,glycan array binding signal (z-score),[46],-0.31
same,glycan array binding signal (z-score),[47],-0.195
same,glycan array binding signal (z-score),[48],-0.24
same,glycan array binding signal (z-score),[49],-0.196
same,glycan array binding signal (z-score),[50],-0.179
same,glycan array binding signal (z-score),[51],-0.145
same,glycan array binding signal (z-score),[52],-0.207
same,glycan array binding signal (z-score),[53],-0.21
same,glycan array binding signal (z-score),[54],3.61
same,glycan array binding signal (z-score),[55],-0.153
